Data as given in PubChem BioAssay (NCI).
This is part of a sample that, as a whole, favours compounds with a hit. Of some 79,000 tested, about 15% had one in any assay. Values without a mark were called inactive. Activity calls are given as the source filed them. Rule as the data show it: active = growth inhibition above about 70%; inactive = the rest.

What was measured:
[1] = NCI Yeast Anticancer Drug Screen. Data for the rad50 strain (AID 155);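 also: 0% = growth of vehicle-only cultures of the same strain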; details: S. cerevisiae rad50 strain growth inhibition, stronger effect = higher value; at 50.0 µM unless noted
In short: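 Genetically altered yeast (DNA repair pathway); compound treatment; growth inhibition vs vehicle ctrl.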

[2] = NCI Yeast Anticancer Drug Screen. Data for the mec2-1 strain (AID 157); details: S. cerevisiae mec2-1 strain, stronger effect = higher value; at 50.0 µM unless noted
In short: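 Strain: mec2-1 (DNA repair/cell cycle alteration). Compound exposure, then growth measured; inhibition expressed relative to vehicle.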

[3] = NCI Yeast Anticancer Drug Screen. Data for the sgs1 mgt1 strain (AID 161);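 also: 0% = growth of cultures given vehicle only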; details: S. cerevisiae sgs1 mgt1 strain, stronger effect = higher value; at 50.0 µM unless noted
In short: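 Test agents were incubated with a DNA-repair-mutant yeast strain. Growth was then read and compared against vehicle-treated controls.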

[4] = NCI Yeast Anticancer Drug Screen. Data for the cln2 rad14 strain (AID 165);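 also: 0% = growth equal to vehicle treated cultures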; details: S. cerevisiae cln2 rad14 strain, stronger effect = higher value; at 50.0 µM unless noted
In short: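 Compounds are applied to the cln2 rad14 yeast strain, and growth is then compared with that of vehicle-treated cultures to give inhibition.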

[5] = NCI Yeast Anticancer Drug Screen. Data for the bub3 strain (AID 167); details: S. cerevisiae bub3 mutant strain, stronger effect = higher value; at 50.0 µM unless noted
In short: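 Yeast carrying a defined mutation is treated with each compound, and growth is compared with that of vehicle-exposed cells to give inhibition.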

[6] = NCI Yeast Anticancer Drug Screen. Data for the mlh1 rad18 strain (AID 175); details: S. cerevisiae mlh1 rad18 strain growth inhibition, stronger effect = higher value; at 50.0 µM unless noted
In short: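 Read-out is yeast growth inhibition, calculated against vehicle-only controls. The compound was applied to a strain engineered with DNA damage repair alterations.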

SMILES | growth inhibition [1] | growth inhibition [2] | growth inhibition [3] | growth inhibition [4] | growth inhibition [5] | growth inhibition [6]
COc1ccc(-c2oc(=O)cc(-c3ccccc3)c2-c2ccccc2)cc1 | 22.6% | -11.6% | 16.2% | 4.2% | -3.55% | 14.7%
CSc1nc(SC)c2cnn(CC3CO3)c2n1 (stereo unspecified) | 44.2% | -15.2% | 60.8% | 11.1% | -20.1% | 39.5%
NC(=O)C1CC2(c3ccccn3)c3ccccc3C1c1ccccc12 (stereo unspecified) | -0.1% | 7.6% | 10.4% | 4.2% | -22.1% | -6.1%
Nc1nc(-c2cc(Br)ccc2N=NN2CCCCC2)nc2ccc(Br)cc12 | 82.2% (active) | 37.2% | 79.5% (active) | 46% | 22.3% | 70.8% (active)
CC(C)/C(Cl)=N/OC(=O)Nc1ccc(F)c(Cl)c1 | 37.4% | 35.3% | 89.3% (active) | -1.3% | 60.8% | -36.8%
NC(=S)Nc1ccc(Br)cc1 | -0.85% | 23.6% | 25.5% | 34.8% | -4.05% | 7.6%
c1ccc2c3c([nH]c2c1)CCCC3 | -1.6% | 1.2% | -10.2% | -31.4% | 11.5% | -1.25%
COc1cccc2c1C(=O)c1c(O)c(CCl)cc(OC)c1C2=O | 16.9% | -4.6% | 20.9% | -33% | 5.6% | 14.9%
C1COC2SC3=C(SC(=C4SC5=C(SCCS5)S4)S3)SC2O1 (stereo unspecified) | 3.05% | -2.05% | 19.2% | -5.6% | 8.85% | 6.9%
O=C(N[C@@H](CSSC[C@H](NC(=O)OCc1ccccc1)C(=O)O)C(=O)O)OCc1ccccc1 | 15.6% | 0.85% | 9.2% | -3.65% | 2.7% | 2.55%
Cc1ccc(S(=O)(=O)OC2CSS(=O)CC2OS(=O)(=O)c2ccc(C)cc2)cc1 (stereo unspecified) | 12.8% | -3.15% | 4.45% | 19.1% | -1.4% | 21.1%
CSC(=S)N/N=C(\C)c1cccs1 | 7.05% | 1.85% | 4.75% | -50.9% | -47.5% | 10.8%
Brc1ccc2c(ccc3c2nnc2ncnn23)c1 | 42.5% | 22.4% | 16.9% | 10.7% | -1.55% | 42.2%
Cc1ccc(NC(=O)c2cccc(OP(=O)(O)Nc3ccc(C)cc3)c2)cc1 | -13.7% | 2.7% | 2.8% | 17% | -0.95% | -17%
C=Nc1ccc(Nc2ccccc2)cc1 | 5.7% | -5.2% | -2.4% | -3.25% | -1.6% | 3.3%
O=C1c2ccccc2C(=O)c2c1ccc1c3ccccc3n(-c3ccccc3)c21 | 7.4% | 4.2% | 18.4% | -5.2% | 6.65% | 15.7%
O=C1c2cccc3cc([N+](=O)[O-])cc(c23)C(=O)N1C(CO)(CO)CO | 29.9% | 12.6% | 30.1% | 27.5% | 16% | -4.45%
NC1=C(O)C(=O)C(c2ccc3c(c2)OCO3)O1 (stereo unspecified) | -17.6% | -5% | -19.9% | -30.2% | 24.8% | -5.2%
CC1C(=O)N(c2ccccc2)NC12CCCc1ccccc12 (stereo unspecified) | -15.2% | -7.3% | -34.8% | 16.6% | 25.1% | 27.6%
O=C(CNC(=O)C(CSC(c1ccccc1)c1ccccc1)NC(=O)C(CSC(c1ccccc1)(c1ccccc1)c1ccccc1)NC(=O)OCc1ccccc1)OC(c1ccccc1)c1ccccc1 (stereo unspecified) | 4.15% | 3.1% | -6.25% | -4.25% | -1.85% | 20.7%
BrC1CC2CCC1CC2 (stereo unspecified) | -14.7% | -6.45% | -7.2% | -6.8% | -7.05% | 16.6%

SMILES | growth inhibition [1] | growth inhibition [2] | growth inhibition [3] | growth inhibition [4] | growth inhibition [5] | growth inhibition [6]
O=C(/C=C/c1ccc(O)c(O)c1)OC1CC(O)(C(=O)O)CC(O)C1O (stereo unspecified) (tested in a mixture with another compound) | -26.6% | -13.9% | -9.35% | -17.1% | 4% | -12.3%
CN(C)N=Nc1ccc(S(C)(=O)=O)cc1 | 4.9% | 0.6% | 1.5% | -22.1% | 10.1% | 8.1%
CC(=O)OC1CCC2(C)C(CCC3(C)C2C(=O)C=C2C4CC(C)(C(=O)O)CCC4(C)CCC23C)C1(C)C (stereo unspecified) | -3.8% | -9.5% | -13% | -4.25% | -5.75% | -8.5%
O=C(NC1c2ccccc2Oc2ccccc21)OCCI | 36.1% | 6.05% | 37.6% | 13.3% | -14% | 19.8%
Cc1ccc(S(=O)(=O)Nc2ccccc2-c2nc3ccc(C)cc3c(=O)o2)cc1 | -5.35% | -24.7% | -7.8% | 2.9% | -7.55% | -13.7%
O=C(CCC1OCCO1)Nc1cc([N+](=O)[O-])ccc1OCc1ccccc1 | -1.9% | 4.5% | 6.25% | -8.2% | -1.35% | 7.6%
CCOC(=O)/C(C#N)=C/c1cccc([N+](=O)[O-])c1 | 4.9% | 4.8% | 7.05% | -11.6% | 34.1% | 31.2%
CCCCOP(=O)(Nc1ccc([N+](=O)[O-])cc1)OCCCC | 94.1% (active) | 86.3% (active) | 91.1% (active) | 74% (active) | 77.2% (active) | 87.5% (active)
C/C(=N/NC(N)=O)C1CCc2ccccc2C1 (stereo unspecified) | 43% | -6.9% | 3.2% | 1.95% | 7.8% | 22.9%
Nc1ccc(S(=O)(=O)Nc2cc(C(F)(F)F)cc(C(F)(F)F)c2)cc1 | 12.9% | 16.6% | 28.6% | 41.6% | 10.7% | 32%
COc1cc2c(=O)[nH]c3cc(N)ccc3c2cc1N | 9.6% | 7.9% | -4.2% | -7.8% | -3.95% | 0.6%
O=c1[nH]cnc2c1ncn2C1CCCO1 (stereo unspecified) | -14.2% | -3.3% | -2.9% | -24.1% | 17.4% | 0.9%
NC(=O)Nc1nc2ccccc2[nH]1 | -26.2% | -21.6% | -11.7% | -0.3% | -7.7% | 3.4%
CC(NCCN1CCOCC1)c1ccc2ccccc2c1 (stereo unspecified) | 40.7% | 15.4% | 41.5% | 23.9% | 32.8% | 42.6%
CC(=O)Nc1cc(Cl)ccc1F | 14.1% | -6.15% | 12.4% | -7.1% | -0.7% | 17.9%
CC1CC(=O)Nc2nc3ccccc3n21 (stereo unspecified) | 7.15% | 6.65% | -25.2% | -44.9% | -21.8% | -28.8%
O=C(O)CCN1C(=O)CSC1=S | 6.7% | 2.15% | -21.8% | -2.4% | 20.6% | -5.7%
CN(C)CC(C(=O)/C=C/c1ccccc1)C(C)(C)C (stereo unspecified) | -10.4% | -21.9% | -16.2% | 11.6% | -11% | -38.3%
O=C(O)[C@H](Cc1ccccc1)N1C(=O)N[C@@H](Cc2ccccc2)C1=O | -21.6% | -1.7% | 4.75% | 2.35% | 3.6% | -2.7%
COC(=O)Cc1cc(C)n(C)c(=O)c1CN1C(=O)c2ccccc2C1=O | 10.6% | -10.9% | 5.4% | 12.4% | -11.2% | 20.8%
